# Where “and” joins values, the source holds several entries; their conditions need not be identical. Equal values may be shown once. Inconclusive results are not listed. Calls of active or inactive are those of the source. Calls come from the whole dose curve; as a rule, active = well fitted activation curve with a large enough effect; inconclusive = small, poorly fitted or top-dose-only effect; inactive = no such curve, though single readings can be large or run the other way. Peptide text beside a SMILES is read from it. * marks the point of attachment. AFC = O=c1cc(C(F)(F)F)c2ccc(N*)cc2o1
# Target: Cellular tumor antigen p53 (Homo sapiens) (UniProt P04637)
# Experiment: Primary qHTS for small molecule compounds that upregulate eGFP-tagged delta133p53alpha (in N-terminal) cells. (AID 2060322); note: nearly all actives have a fitted effect of over 75% in size;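 for activation: cells pre-induced with doxycycline then dosed without doxycycline; series mostly up to about 56 µM; 0% = DMSO vehicle and 100% = reference activator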
# Settings: NCI-H358 eGFP-delta133p53alpha fluorescence, 24 h; activation: stronger effect = higher value
# From the text: Assay Development and Screening Technology
# National Center for Advancing Translational Sciences (NCATS),
# National Institute of Health (NIH), Rockville, Maryland
# Cellular senescence (CS) is one of the hallmarks of aging and age-related diseases. Senescent cells are characterized by an irreversible growth arrest, an increase in senescence-associated beta-galactosidase (SA-beta-gal) activity and p16INK4a expression, an activation of the DNA damage response pathways, and the emergence of a senescence-associated secretory phenotype (SASP).
# Delta133p53alpha, a human/primate-specific p53 protein isoform, delays or inhibits the induction of CS and SASP in various types of human cells, including progeria-derived fibroblasts, primary normal astrocytes, and CD8+ T lymphocytes. Induction of delta133p53alpha with small molecule compounds may provide therapeutic opportunities for inhibition of senescence/SASP-associated pathologies in progeria syndromes, astrocyte-mediated neuroprotection in neurodegenerative diseases, and possibly prevention and treatment of a wider range of senescence- and aging-associated diseases.
# Here we report the development and validation of a cell-based quantitative high throughput screening (qHTS) assay in 1,536-well format. This qHTS assay uses the NCI-H358 cell line with doxycycline-inducible expression of enhanced green fluorescent protein (eGFP)-tagged delta133p53alpha, which allows efficient and highly quantitative measurement of the protein levels.
# PROTOCOL TABLE (as described by Inglese J, Shamu CE and Guy RK. 2007)
# SEQUENCE No. (e.g., 1, 2, 3, etc.); […] (e.g., Cells, Incubation, Reagent, etc.); VALUE; DESCRIPTION.
# 1; Cells; 4uL; 800 doxycycline treated cells / well in doxycycline-free media, 1536-well black, clear-bottom low base Aurora microplates.
# 2; Compounds; 23 nL; Kalypsis pin tool (Wako) equipped with 1536-well pin heads, 5-azacytidine positive control.
# 3; Incubation; 24 hr; 37C, 5% CO2; 95% relative humidity.
# 4; Aspiration; 1x; BioTek EL406 washer dispenser (Agilent).
# 5; Fixing; 3.5% paraformaldehyde, BioTek EL406 washer dispenser (Agilent).
# 6; Washing; 1x PBS; BioTek EL406 washer dispenser (Agilent).
# 7; Nuclei staining; 1:1000 dilution of Hoechst 33342 (Thermofisher), BioTek EL406 washer dispenser (Agilent).
# 8; Incubation; 20 min; in the dark at room temperature.
# 9; Washing; 2x, 1x PBS (ThermoFisher), BioTek EL406 washer dispenser (Agilent).
# 10; Reagent; 10 uL; 1x PBS per well, sealed with clear adhesive tape.
# NOTES (numbers refer to sequence numbers above).
# 1. NCI-H358 cells expressing eGFP-tagged delta133p53alpha were grown in T75 culture flasks and treated with doxycycline for 24h, at 10 ng/ml for eGFP-D133p53a cells (N-terminal cell) and 100 ng/ml for D133p53a-eGFP cells (C-terminal cells). Cells were trypsinized, counted using a Counted 3 Automated Cell Counter (Thermo Fisher), and diluted to a concentration of 200,000 cells/ml. A Multidrop Combi Reagent Dispenser (ThermoFisher) was used to dispense 800 cells/well in […] of doxycycline-free media, into 1536-well black/clear bottom low base plates (AuroraMicroplates).
# 2. After plating cells, 23 nl of compound library, DMSO vehicle control or positive control (5-azacytidine) were transferred by Pin Tool (Wako). The plate map layout was the same for each plate: (column 1) non-doxycycline treated cells + DMSO vehicle control; (column 2) doxycycline treated cells + DMSO vehicle control baseline; (column 3) doxycycline treated cells + positive control 57.5 uM final concentration 5-azacytidine; (column 4) doxycycline treated cells + serial dilution of 5-azacytidine, 16-point 1:2 titration spanning 1.8 nM to […] final concentration; (columns 5-48) doxycycline treated cells + titration of library compounds.
# 3. Cells were incubated at 37 °C, 5 % CO2, 95% RH with breathable metal lid for 24h.
# 4-10. […] After two washes, 10 ul of 1X PBS (Thermo Fisher) was dispensed to each well. Clear adhesive plate seals (VWR) were applied and plates stored at 4 °C.
# 11. […]
# Potency is the fitted concentration of half-maximal effect.
# Cellular tumor antigen p53 (Homo sapiens), sequence (P04637 whole entry, looked up): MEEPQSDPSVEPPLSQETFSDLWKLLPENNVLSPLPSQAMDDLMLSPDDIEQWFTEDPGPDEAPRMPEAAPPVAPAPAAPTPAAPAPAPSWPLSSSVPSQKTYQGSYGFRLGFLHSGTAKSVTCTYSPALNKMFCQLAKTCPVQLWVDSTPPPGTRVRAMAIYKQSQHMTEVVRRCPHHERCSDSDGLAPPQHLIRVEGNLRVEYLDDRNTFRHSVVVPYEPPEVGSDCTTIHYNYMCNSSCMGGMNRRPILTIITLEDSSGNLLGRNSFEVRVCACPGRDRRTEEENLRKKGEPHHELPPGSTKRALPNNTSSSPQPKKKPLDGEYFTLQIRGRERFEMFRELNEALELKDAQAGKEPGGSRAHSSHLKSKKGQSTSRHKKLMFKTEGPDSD
Compound,activation,Potency
C[C@]12C=CC(=O)C=C1CC[C@@H]1[C@@H]2[C@@H](O)C[C@@]2(C)[C@H]1CC[C@]2(O)C(=O)CO,-4.18% (inactive),–
O=C(Cc1ccccc1)OC[C@H]1O[C@H](O[C@H]2O[C@H](CO)[C@@H](O)[C@H](O)[C@H]2O)[C@H](O)[C@@H](O)[C@@H]1O,-3.05% (inactive),–
CCOc1ncc(F)c(=O)[nH]1,3.95% (inactive),–
O=C(NCC(=O)N1CCCC1)Nc1ccc2cnccc2c1,7.14% (inactive),–
CCCCN(CCCC)CCCOC(=O)c1ccc(N)cc1,-2.51% (inactive),–
CC(=O)N[C@@H](CC(C)C)C(=O)N[C@@H](CCC(=O)O)C(=O)N[C@@H](CCC(=O)O)C(=O)N[C@@H](CC(=O)O)C(=O)Nc1ccc2c(C(F)(F)F)cc(=O)oc2c1 (Ac-LEED-{AFC}),2.33% (inactive),–
Cn1c(=O)n(-c2ccc(C(C)(C)C#N)cc2)c2c3cc(C#Cc4cccnc4)ccc3ncc21,26.8% (inactive),–
COc1ccc(CN2C(=O)C(=O)c3cc(S(=O)(=O)N4CCC[C@H]4COc4cccnc4)ccc32)cc1,19.7% (inactive),–
C=C1C[C@]23C[C@H]1CC[C@H]2[C@]1(C)CCC[C@@]2(CO)C(=O)O[C@H]([C@H]21)[C@@H]3O,-6.11% (inactive),–
CC(=O)O[C@H]1CC2C(COC(=O)CC(C)C)=CO[C@@H](OC(=O)CC(C)C)C2[C@]12CO2 (stereo not given in full),–,10.4 µM (active)
CC(C)[C@@H]1C(=O)N(S(C)(=O)=O)[C@@H]2CCN(C(=O)/C=C/CN3CCCCC3)[C@H]21,8.11% (inactive),–
C[C@@H]1CC[C@]2(C(=O)O)CC[C@]3(C)C(=CCC4[C@@]5(C)CC[C@H](O)[C@](C)(C(=O)O)C5CC[C@]43C)C2[C@]1(C)O (stereo not given in full),8.4% (inactive),–
CC(C)c1cc(C(=O)N2Cc3ccc(CN4CCN(C)CC4)cc3C2)c(O)cc1O,-13.4% (inactive),–
C=CCNC(N)=S,-2.82% (inactive),–
CSc1ccc(C(=O)N[C@@H]2CCCC[C@@H]2NC(=O)CNC(=O)c2cc(C(F)(F)F)ccc2NC(=O)NC(C)C)cc1,-22% (inactive),–
COc1cc2ncnc(Nc3cccc(Cl)c3)c2cc1OC,23.2% (inactive) and -41% (inactive),–
O=C(NC1CCC1)c1ccc(C#Cc2cccc(F)c2)nc1,21.4% (inactive),–
N#CCC(=O)NN,15.9% (inactive),–
COc1ccc(C[C@@H](C)[C@@H](C)Cc2ccc(OC)c(OC)c2)cc1OC,11.5% (inactive),–
C=C1C(OC(C)=O)CCC2(C)CC3(OC)OC(=O)C(C)=C3CC12 (stereo not given),17.9% (inactive),–

Compound,activation,Potency
O=C(O)c1ccccc1Nc1cccc(OCc2ccc3ccccc3n2)c1,-13.1% (inactive),–
NS(=O)(=O)c1cc2c(cc1Cl)NC(C(Cl)Cl)NS2(=O)=O (stereo not given),-14.1% (inactive) and -9.47% (inactive),–
C=C(C(=O)O)C1CC2=C(C)CCCC2(C)C[C@@H]1O (stereo not given in full),-16.1% (inactive),–
Cc1ccc(NC(=O)c2cccc(N(C)C)c2)cc1NC(=O)c1ccc(O)cc1,-4.71% (inactive),–
CC(=O)SC1CC2=CC(=O)CC[C@]2(C)C2CC[C@@]3(C)C(CC[C@@]34CCC(=O)O4)C12 (stereo not given in full),-47.2% (inactive),–
CC(C)Nc1cc(-c2c[nH]c(C(=O)N[C@H](CO)c3cccc(Cl)c3)c2)c(Cl)cn1,–,4.26 µM (active)
CC(=C/C(=O)O)/C=C/[C@]1(O)[C@@]2(C)CO[C@]1(C)C[C@H](O[C@@H]1O[C@H](CO)[C@@H](O)[C@H](O)[C@H]1O)C2,-16.1% (inactive),–
O=C(CS(=O)Cc1ccco1)NC/C=C\COc1cc(CN2CCCCC2)ccn1 (stereo not given),-5.08% (inactive),–
Nc1nc(NC2CC2)cc(-c2cccc(Cl)c2Cl)n1,–,6.01 µM (active)
COc1ccc(C(=O)C2CCN(CC(=O)N(Cc3nc4c(c(=O)[nH]3)COCC4)CC3CC3)CC2)cc1,25.7% (inactive),–
COc1ccc(CCC(=O)c2c(O)cc(O[C@@H]3O[C@H](CO)[C@@H](O)[C@H](O)[C@H]3O[C@@H]3O[C@@H](C)[C@H](O)[C@@H](O)[C@H]3O)cc2O)cc1O,8.33% (inactive),–
COc1ccc(OC(=O)N(CC(=O)O)Cc2ccc(OCCc3nc(-c4ccccc4)oc3C)cc2)cc1,-10.7% (inactive),–
C[C@@H]1O[C@@H](O[C@@H]2[C@@H](O)[C@H](O[C@H]3[C@H](O[C@H]4CC[C@@]5(C)C(CC[C@]6(C)C5CC=C5[C@@H]7CC(C)(C)CC[C@]7(C(=O)O[C@@H]7O[C@H](CO)[C@@H](O)[C@H](O)[C@H]7O)CC[C@]56C)C4(C)C)O[C@H](C(=O)O)[C@@H](O)[C@@H]3O)OC[C@H]2O)[C@H](O)[C@H](O)[C@H]1O (stereo not given in full),-27.5% (inactive),–
CCC(=O)N1CCN(c2ccc(-n3c(=O)ccc4cnc5ccc(-c6cnc7ccccc7c6)cc5c43)cc2C(F)(F)F)CC1,41.3% (inactive),–
O=C(NCCN1CCOCC1)c1cc2c(Oc3ccc(NC(=O)C4(C(=O)Nc5ccc(F)cc5)CC4)cc3)ccnc2[nH]1,10% (inactive),–
C=CC1(C)CC2=CCC3C(C)(C(=O)O)CCCC3(C)C2CC1OC(C)=O (stereo not given),-14.5% (inactive),–
COc1cc(-c2ccc(=O)[nH]n2)ccc1OC(F)F,2.51% (inactive),–
COc1cc(/C=C/C(=O)OCC2OC(OC3(CO)OC(CO)C(O)C3O)C(O)C(O)C2O)ccc1O (stereo not given),10.7% (inactive),–
CC(=O)O[C@H]1CC(C)(C)CC2[C@@]13[C@H](O)C[C@]1(C)[C@@]2(CCC2[C@@]4(C)CC[C@H](O[C@@H]5OC[C@H](O[C@@H]6O[C@H](CO)[C@@H](O)[C@H](O)[C@H]6O[C@@H]6OC[C@@H](O)[C@H](O)[C@H]6O)[C@H](O)[C@H]5O[C@@H]5O[C@H](CO)[C@@H](O)[C@H](O)[C@H]5O)C(C)(C)C4CC[C@]21C)O[C@@H]3O (stereo not given in full),-7.63% (inactive),–
C[C@@H](O)[C@H]1C(=O)N2C(C(=O)OCOC(=O)C(C)(C)C)=C(SC3CN(C4=NCCS4)C3)[C@H](C)[C@H]12,-12.3% (inactive),–

# Reference: PubChem BioAssay (NCATS)
